Reference: PubChem BioAssay (NCI)
The panel holds about 83,000 compounds, 20% with a hit somewhere; the sample as a whole holds those more often.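 Cells were grown in 96-well plates and exposed to the test compound at a single concentration for 48 hours; results are reported as percent growth, with values below 10 considered active.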 Calls of active or inactive are those of the source.

Key:
Assay in all cases: NCI-60 one-dose screen, 48 h (100 = growth as untreated, 0 = no growth, -100 = all killed)
Conditions in all cases: 10 µM unless noted
SR leukemia = test system: SR leukemia
OVCAR-8 ovarian = test system: OVCAR-8 ovarian
OVCAR-5 ovarian = test system: OVCAR-5 ovarian
OVCAR-4 ovarian = test system: OVCAR-4 ovarian
SK-OV-3 ovarian = test system: SK-OV-3 ovarian
IGROV1 ovarian = test system: IGROV1 ovarian
OVCAR-3 ovarian = test system: OVCAR-3 ovarian
HS 578T breast = test system: HS 578T breast
NCI/ADR-RES ovarian = test system: NCI/ADR-RES ovarian
T-47D breast = test system: T-47D breast
BT-549 breast = test system: BT-549 breast
MDA-MB-435 melanoma = test system: MDA-MB-435 melanoma
SW-620 colon = test system: SW-620 colon
MCF7 breast = test system: MCF7 breast
HCT-116 colon = test system: HCT-116 colon
HCC-2998 colon = test system: HCC-2998 colon
KM12 colon = test system: KM12 colon
RPMI-8226 leukemia = test system: RPMI-8226 leukemia

Measured: growth

COc1ccc(NC2=C(Cl)C(=O)c3nc(C)ccc3C2=O)cc1OC
inactive: OVCAR-8 ovarian 92.6% | OVCAR-5 ovarian 105% | OVCAR-4 ovarian 71.4% | SK-OV-3 ovarian 91.8% | IGROV1 ovarian 19.6% | OVCAR-3 ovarian 13.2% | HS 578T breast 119% | NCI/ADR-RES ovarian 94.7% | T-47D breast 14.9% | BT-549 breast 126% | SW-620 colon 72.2% | MCF7 breast 59% | HCT-116 colon 55.8% | HCC-2998 colon 104% | KM12 colon 98.2%
active: SR leukemia 0.922% | MDA-MB-435 melanoma -67.2%

COc1ccc2c(c1)c(CC(=O)[Se]CC(=O)O)c(C)n2C(=O)c1ccc(Cl)cc1
inactive: SR leukemia 101% | OVCAR-8 ovarian 101% | OVCAR-5 ovarian 104% | OVCAR-4 ovarian 103% | SK-OV-3 ovarian 116% | IGROV1 ovarian 74.5% | OVCAR-3 ovarian 113% | HS 578T breast 85.8% | NCI/ADR-RES ovarian 103% | T-47D breast 103% | BT-549 breast 122% | MDA-MB-435 melanoma 51.2% | SW-620 colon 113% | MCF7 breast 37.4% | HCT-116 colon 98.1% | HCC-2998 colon 119% | KM12 colon 101%

Cc1ccc(-c2nnc(SCc3ccc(O)c4ncccc34)n2-c2ccccc2)cc1
active: RPMI-8226 leukemia 7.99% | SK-OV-3 ovarian 5.69% | IGROV1 ovarian 8.07% | HS 578T breast -3.23% | NCI/ADR-RES ovarian 2.09% | T-47D breast 5.79% | MDA-MB-435 melanoma 9.9% | MCF7 breast 4.47% | HCT-116 colon 6.12% | KM12 colon 2.4%
inactive: SR leukemia 12.1% | OVCAR-5 ovarian 37.5% | OVCAR-4 ovarian 13.8% | OVCAR-3 ovarian 16.2% | BT-549 breast 18.4% | SW-620 colon 12.9% | HCC-2998 colon 22.3%

c1ccc(C(c2nc3ncncc3[nH]2)N2CSc3nc4ncncc4n3C2)cc1 (centres undefined)
inactive: SR leukemia 84.9% | RPMI-8226 leukemia 29.4% | OVCAR-4 ovarian 27.1% | SK-OV-3 ovarian 23.1% | IGROV1 ovarian 77.6% | OVCAR-3 ovarian 38.6% | HS 578T breast 77.2% | NCI/ADR-RES ovarian 44.4% | T-47D breast 34.4% | BT-549 breast 73.1% | MDA-MB-435 melanoma 29.2% | SW-620 colon 79% | MCF7 breast 14.2% | HCT-116 colon 41.5% | HCC-2998 colon 55.6% | KM12 colon 51.7%

Cc1ccc(-c2cc3nc(C(Cl)Cl)nc(-c4cccs4)n3n2)cc1
inactive: SR leukemia 108% | OVCAR-8 ovarian 77.5% | OVCAR-5 ovarian 72.4% | OVCAR-4 ovarian 71% | SK-OV-3 ovarian 86.4% | IGROV1 ovarian 61.7% | OVCAR-3 ovarian 20.3% | HS 578T breast 91% | NCI/ADR-RES ovarian 58.3% | T-47D breast 87.8% | BT-549 breast 97.8% | MDA-MB-435 melanoma 77.6% | SW-620 colon 52.5% | MCF7 breast 59.8% | HCT-116 colon 63.5% | HCC-2998 colon 54.1% | KM12 colon 27.1%

Oc1cccc2ccc(-c3nnc(SCc4ccc(O)c5ncccc45)o3)nc12
active: RPMI-8226 leukemia 2.55% | OVCAR-3 ovarian 2.66% | HS 578T breast 8.45% | MCF7 breast 4.96% | HCT-116 colon 5.66% | KM12 colon 8.28%
inactive: SR leukemia 26.1% | OVCAR-5 ovarian 40.9% | OVCAR-4 ovarian 20.5% | SK-OV-3 ovarian 12.3% | IGROV1 ovarian 13.4% | NCI/ADR-RES ovarian 17.3% | T-47D breast 16% | BT-549 breast 15.9% | MDA-MB-435 melanoma 12% | SW-620 colon 19.2% | HCC-2998 colon 27.6%

C=C(C=O)[C@@H]1CC[C@]2(CO)CC[C@]3(C)[C@H](CC[C@@H]4[C@@]5(C)CCCNC(C)(C)[C@@H]5CC[C@]43C)[C@@H]12
inactive: OVCAR-8 ovarian 50.8% | OVCAR-5 ovarian 88.7% | OVCAR-4 ovarian 87% | SK-OV-3 ovarian 104% | IGROV1 ovarian 52.8% | HS 578T breast 71.8% | NCI/ADR-RES ovarian 65.3% | T-47D breast 13.3% | BT-549 breast 74.3% | MDA-MB-435 melanoma 76.3% | MCF7 breast 12.7%
active: SR leukemia 3.73% | OVCAR-3 ovarian 3.49% | SW-620 colon 1.41% | HCT-116 colon -63.8% | HCC-2998 colon -65.7% | KM12 colon 1.61%

COc1ccc2c(c1)c(CC(=O)[Se]CCC#N)c(C)n2C(=O)c1ccc(Cl)cc1
inactive: OVCAR-5 ovarian 29% | OVCAR-4 ovarian 31.6% | SK-OV-3 ovarian 22.3% | T-47D breast 66.7% | HCC-2998 colon 75.6% | KM12 colon 26.5%
active: SR leukemia 4.36% | OVCAR-8 ovarian 6.32% | IGROV1 ovarian -55.6% | OVCAR-3 ovarian -30.7% | HS 578T breast -14.2% | NCI/ADR-RES ovarian -1.67% | BT-549 breast -59.8% | MDA-MB-435 melanoma -13.4% | SW-620 colon 2.84% | MCF7 breast 2.34% | HCT-116 colon -16.9%

O=S(=O)(NCCNc1nccc(-n2cnc3ccccc32)n1)c1ccc(C(F)(F)F)cc1
inactive: SR leukemia 35.5% | OVCAR-8 ovarian 63.5% | OVCAR-5 ovarian 86.2% | OVCAR-4 ovarian 28.4% | SK-OV-3 ovarian 62.2% | IGROV1 ovarian 66.4% | OVCAR-3 ovarian 72.9% | HS 578T breast 42.9% | NCI/ADR-RES ovarian 55.9% | T-47D breast 22.3% | BT-549 breast 53.1% | MDA-MB-435 melanoma 64.4% | SW-620 colon 83.5% | MCF7 breast 34.9% | HCT-116 colon 40.1% | HCC-2998 colon 80.5% | KM12 colon 58.7%

CCNC(=O)Oc1ccc(/C(=C(/C)c2ccccc2)c2ccc(OCCN3CCCCCC3)cc2)cc1
active: SR leukemia 0.632% | OVCAR-8 ovarian 7.06% | OVCAR-3 ovarian 6.04% | HS 578T breast -12.8% | T-47D breast 2.6% | BT-549 breast -3.35% | MDA-MB-435 melanoma -35.5% | SW-620 colon -42.9% | MCF7 breast 7% | HCT-116 colon -78% | KM12 colon 5.22%
inactive: OVCAR-5 ovarian 35.1% | OVCAR-4 ovarian 36.4% | SK-OV-3 ovarian 51.8% | IGROV1 ovarian 32.9% | NCI/ADR-RES ovarian 24.4% | HCC-2998 colon 25.3%

c1ccc(C(c2nc3ncncc3[nH]2)N2CSc3nc4ccccc4n3C2)cc1 (centres undefined)
inactive: SR leukemia 111% | RPMI-8226 leukemia 104% | OVCAR-5 ovarian 103% | OVCAR-4 ovarian 99.7% | SK-OV-3 ovarian 102% | IGROV1 ovarian 99.9% | OVCAR-3 ovarian 105% | HS 578T breast 108% | NCI/ADR-RES ovarian 104% | T-47D breast 110% | BT-549 breast 102% | MDA-MB-435 melanoma 105% | SW-620 colon 98% | MCF7 breast 94.9% | HCT-116 colon 114% | HCC-2998 colon 107% | KM12 colon 94.4%

COC(=O)/C=C/c1c(C2(C)NC(=O)c3ccccc3N2)c(=O)oc2ccc(Cl)cc12 (centres undefined)
inactive: SR leukemia 108% | RPMI-8226 leukemia 94.7% | OVCAR-4 ovarian 98.7% | SK-OV-3 ovarian 106% | IGROV1 ovarian 68.1% | OVCAR-3 ovarian 102% | HS 578T breast 90.9% | NCI/ADR-RES ovarian 98.3% | T-47D breast 91.6% | BT-549 breast 87.4% | MDA-MB-435 melanoma 102% | SW-620 colon 96.3% | MCF7 breast 86.9% | HCT-116 colon 88.6% | HCC-2998 colon 102% | KM12 colon 93.4%

CC1(C)CC[C@]2(C(=O)N3CCOCC3)CC[C@]3(C)C(=CC[C@@H]4[C@@]5(C)C/C(=C/c6ccccn6)C(=O)C(C)(C)[C@@H]5CC[C@]43C)[C@@H]2C1
inactive: SR leukemia 22.5% | OVCAR-8 ovarian 77.9% | OVCAR-5 ovarian 88.4% | OVCAR-4 ovarian 36.1% | SK-OV-3 ovarian 108% | IGROV1 ovarian 65.3% | OVCAR-3 ovarian 70.2% | HS 578T breast 81.6% | NCI/ADR-RES ovarian 81.4% | T-47D breast 53.4% | BT-549 breast 70% | MDA-MB-435 melanoma 68.6% | SW-620 colon 69.6% | MCF7 breast 44% | HCT-116 colon 34.9% | HCC-2998 colon 81.4% | KM12 colon 72.4%

COc1cc(-c2nnc(SCc3ccc(O)c4ncccc34)n2-c2ccccc2)cc(OC)c1OC
inactive: SR leukemia 15.5% | OVCAR-5 ovarian 33.2% | HS 578T breast 20.3% | BT-549 breast 12.8% | MDA-MB-435 melanoma 10.8% | SW-620 colon 10.3% | HCC-2998 colon 22.1% | KM12 colon 14%
active: RPMI-8226 leukemia 3.25% | OVCAR-4 ovarian 6.79% | SK-OV-3 ovarian 1.71% | IGROV1 ovarian 8.92% | OVCAR-3 ovarian 6.44% | NCI/ADR-RES ovarian 0.665% | T-47D breast -0.917% | MCF7 breast 2.01% | HCT-116 colon 5.72%

CC(c1ccccc1)N1CSc2nc3ncncc3n2C1 (centres undefined)
active: MCF7 breast 5.38%
inactive: SR leukemia 88.2% | RPMI-8226 leukemia 26.4% | OVCAR-5 ovarian 39.7% | OVCAR-4 ovarian 27.1% | SK-OV-3 ovarian 24.8% | IGROV1 ovarian 45.5% | OVCAR-3 ovarian 33.1% | HS 578T breast 64.2% | NCI/ADR-RES ovarian 26.7% | T-47D breast 34% | BT-549 breast 59% | MDA-MB-435 melanoma 23.5% | SW-620 colon 41.1% | HCT-116 colon 19.2% | HCC-2998 colon 23.8% | KM12 colon 21.8%

CC1(C)[C@@H](O)CC[C@]2(C)[C@H]3CC[C@@H]4[C@H]5[C@H](C(=O)/C=C\c6ccccn6)CC[C@]5(O)CC[C@@]4(C)[C@]3(C)CC[C@@H]12
inactive: OVCAR-8 ovarian 39.5% | OVCAR-5 ovarian 48.4% | OVCAR-4 ovarian 32.9% | SK-OV-3 ovarian 89.8% | IGROV1 ovarian 34.5% | OVCAR-3 ovarian 25.4% | HS 578T breast 39.2% | NCI/ADR-RES ovarian 26.4% | T-47D breast 59% | BT-549 breast 36% | MDA-MB-435 melanoma 27.4% | SW-620 colon 18.5% | MCF7 breast 31.8% | HCC-2998 colon 52% | KM12 colon 30.7%
active: SR leukemia -17.6% | HCT-116 colon 2.84%

N#Cc1c(NC(=O)c2cccc(C(F)(F)F)c2F)sc2c1CCC(=O)C2
active: SR leukemia 0.648% | OVCAR-5 ovarian -6.14% | OVCAR-4 ovarian -36.3% | SK-OV-3 ovarian 5.3% | IGROV1 ovarian -0.691% | OVCAR-3 ovarian -40.5% | HS 578T breast -17% | NCI/ADR-RES ovarian -3.6% | T-47D breast -3.25% | BT-549 breast -22.7% | MDA-MB-435 melanoma -30.5% | SW-620 colon 0.65% | MCF7 breast 2.17% | HCT-116 colon -50.9% | HCC-2998 colon -29.6% | KM12 colon -42.7%
inactive: OVCAR-8 ovarian 11.7%

C#CCOc1ccc(/C=N\Nc2nc(-c3ccc(C)cc3)cs2)cc1OC
inactive: SR leukemia 83.2% | RPMI-8226 leukemia 68.3% | OVCAR-5 ovarian 96.8% | OVCAR-4 ovarian 76.8% | SK-OV-3 ovarian 87.6% | IGROV1 ovarian 92.3% | OVCAR-3 ovarian 99.3% | HS 578T breast 111% | NCI/ADR-RES ovarian 96.2% | T-47D breast 61.7% | BT-549 breast 80.7% | MDA-MB-435 melanoma 91.6% | SW-620 colon 95.4% | MCF7 breast 62.5% | HCT-116 colon 88% | HCC-2998 colon 101% | KM12 colon 85.6%
